Assay results as given in PubChem BioAssay (NCI).
Compounds without any hit were thinned out: in the full panel of roughly 83,000, 20% have a hit.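 Percent growth is the endpoint: 0 to 100 indicates growth inhibition (40 means 60% inhibition), 0 means no net growth, and negative values indicate cell death.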 Activity calls are given as the source filed them. The calls were made as follows: active = growth percent below 10; inactive = the rest.

What follows are compounds tested on COLO 205 colon (assay: NCI-60 one-dose screen, 48 h (100 = growth as untreated, 0 = no growth, -100 = all killed)). Details: 10 µM unless noted.

Row | Compound | growth
1 | CCOC(=O)c1ccccc1-c1c2ccc(=[N+](C)C)cc-2oc2cc(N(C)C)ccc12 | -46.6% (active)
2 | O=C(Nc1ncc(Cc2cc(C(F)(F)F)ccc2Cl)s1)c1cccs1 | 56.2% (inactive)
3 | Clc1ccccc1-c1cnn2cc(-c3ccccc3)cnc12 | 91.8% (inactive)
4 | NC1(CO)COC(c2ccccc2)OC1 (centres undefined) | 107% (inactive)
5 | COc1cc(OC)cc(-c2ccc(-c3ccc(C(=N)N)o3)o2)c1 | -61.5% (active)
6 | CN1CCN(Cc2ccc(NC(=O)c3cncc(C#Cc4cnc5ccc(Cl)nn45)c3)cc2C(F)(F)F)CC1 | -46.1% (active)
7 | NS(=O)(=O)c1ccc(NC(=O)/C(=C\c2ccc(Cl)cc2Cl)NC(=O)c2ccccc2)cc1 | 110% (inactive)
8 | C/C=C(/C)n1cnc2c(Nc3ccccn3)nc(Cl)nc21 | 114% (inactive)
9 | CS(=O)(=O)Nc1cc(-c2ccc3ncc(C#N)c(Nc4ccc(F)c(Cl)c4)c3c2)cnc1Cl | -53.5% (active)
10 | CNC(=O)c1cc(Oc2cccc3nc(NC(=O)Nc4cc(C(F)(F)F)ccc4Cl)ccc23)ccn1 | 67.5% (inactive)
11 | CN1CCN(Cc2ccc(NC(=O)c3cncc(C#Cc4cnc(N)c5ccc(F)cc45)c3)cc2C(F)(F)F)CC1 | -25.7% (active)
12 | CCN1CCN(CC(=O)Nc2nc3ccc(NCc4ccc(F)cc4)cc3s2)CC1 | 78% (inactive)
13 | COc1ccc(NC(=O)Nc2ccc(OCCCCCC(=O)NO)cc2)cc1 | 110% (inactive)
14 | CNC1=CC(=O)c2c(C(=O)OC)c(C)[n+]([O-])c(C)c2C1=O | 8.07% (active)
15 | Nc1nc(NC(=O)Nc2ccc(C(=O)O)cc2)nn1-c1ccc(S(N)(=O)=O)cc1 | 111% (inactive)
16 | O=C(CCCCCCN1CC(=O)N2[C@H](c3ccc(Cl)cc3)c3[nH]c4ccccc4c3C[C@@H]2C1=O)NO | 57.3% (inactive)
17 | CC(=O)OC[C@]12CC[C@@H]([C@@H](C)c3nnc(-c4ccncc4)o3)[C@@H]1[C@H]1CC[C@@H]3[C@@]4(C)CC[C@H](OC(C)=O)C(C)(C)[C@@H]4CC[C@@]3(C)[C@]1(C)CC2 | 82.4% (inactive)
18 | Cc1ccc(C(=O)Nc2cccc(C#Cc3cccc4[nH]nc(N)c34)c2)cc1C(F)(F)F | 40.2% (inactive)
19 | CCCCNC(=O)Oc1ccc(/C(=C(/C)Cc2ccc(OC)cc2)c2ccc(OCCN3CCCCCC3)cc2)cc1 | 57% (inactive)
20 | Cc1ccc2nc(/C(C#N)=C(/CCCO)NC(Cc3ccccc3)C(=O)OCc3ccccc3)[nH]c(=O)c2c1 (centres undefined) | 87.8% (inactive)

Row | Compound | growth
21 | O=C1/C(=C2\SC(=S)N(C3CC3)C2=O)SC(=S)N1C1CC1 | 117% (inactive)
22 | CC1=CC(c2ccco2)=C2C(N)=NNC2N1 (centres undefined) | 116% (inactive)
23 | Nc1nc2c(c3ncccc13)C(c1cccc(Cl)c1)Cc1ncccc1-2 (centres undefined) | -21.5% (active)
24 | O=C(O)c1ccc(-c2ccc(/C=N/Nc3nc(Nc4ccccc4)nc(N4CCCCC4)n3)o2)cc1 | 83.2% (inactive)
25 | COC(=O)c1c2c(c(C)[n+]([O-])c1C)C(=O)C(NCc1cccc(Cl)c1)=CC2=O | -50.3% (active)
26 | Fc1ccc(Cn2cc(CSc3nc4ccccc4o3)nn2)cc1 | 114% (inactive)
27 | CC1CCN(C(=O)CCCl)c2ccccc21 (centres undefined) | 111% (inactive)
28 | CC1CCN(C(=S)SCC(=O)NC(=O)c2ccccc2)CC1 | 104% (inactive)
29 | CCOc1ccc(-n2nc(C(=O)NCc3ccccc3OC)nc2-c2cc(OC)c(OC)c(OC)c2)cc1 | 30.3% (inactive)
30 | COc1ccc(C(=O)N2c3ccccc3Sc3ccccc32)c(C(F)(F)F)c1 | -13.9% (active)
31 | O=C(N=Nc1c(O)[nH]c2ccccc12)Nc1ccc(F)cc1 | 103% (inactive)
32 | O=C(O)c1cn(C2CC2)c2cc(N3CCN(C(=O)Nc4nc(-c5ccc(Br)cc5)cs4)CC3)c(F)cc2c1=O | 24.2% (inactive)
33 | CCN1C(=O)N(CC)C2C1NN=c1s/c(=C\c3ccc(C(F)(F)F)cc3)c(=O)n12 (centres undefined) | -6.59% (active)
34 | Cc1ccc(C(=O)c2ccc(CC(=O)N=Nc3c(O)[nH]c4ccc(Br)cc34)n2C)cc1 | 106% (inactive)
35 | Cc1ccc(Cl)cc1NC(=O)c1sc2nc3c(cc2c1N)C(=O)CCC3 | 39.7% (inactive)
36 | Clc1ccc(-c2cc(-c3ccccc3)nc(NCCNc3ccnc4cc(Cl)ccc34)n2)cc1 | -81.2% (active)
37 | N#C/C(=C\c1cn(Cc2ccccc2)c2ccccc12)C(=O)Nc1ncc(Cc2ccccc2Cl)s1 | -2.97% (active)
38 | CC/C=C\C[C@H](O)C/C=C1/C(=O)C=C[C@@H]1C/C=C\CCCC(=O)O | 65.4% (inactive)
39 | C#Cc1cccc(Nc2nc(C)nc3cc(NC(=O)CCl)ccc23)c1 | -78.6% (active)
